# Data taken from PubChem BioAssay AID2069 (Sanford-Burnham Center for Chemical Genomics, 2009).
# Among all 1,200 compounds or so, about 210 (18%) were called active. Shown is part of a subset that was picked to be rich in actives. A number with no mark means an inactive call. Cut-off read from the data, not from the text of the source: active = inhibition above about 30%; inactive = the rest.
# Experiment: fluorescence readout artefact check – biochemical, HTRF, uHTS, artefact control for SUMOylation inhibitor project, confirmation (AID 2069)
# Details: HTRF interference counterscreen, at 35 µM, stronger effect = higher value
row,SMILES,inhibition
1,CN1CCN(c2ccc3nccnc3c2)CC1,40.9% (active)
2,O=C(O)CC1OCC=C2CN3CCC45C6=CC(=O)C(=O)C([N+](=O)[O-])=C6NC4C1C2CC35 (stereo unspecified),60.8% (active)
3,CCCCn1c(NS(=O)(=O)c2ccc(C)cc2)c(C(=O)OCC)c2nc3ccccc3nc21,58% (active)
4,CC(C)OCCCNC(=O)c1c(N)n(CC2CCCO2)c2nc3ccccc3nc12 (stereo unspecified),51.1% (active)
5,COCCCn1c(N)c(C(=O)NCCC(C)C)c2nc3ccccc3nc21,24.1%
6,COCCCn1c(N)c(C(=O)Nc2ccccc2)c2nc3ccccc3nc21,7.4%
7,COCCNC(=O)c1c(N)n(CCC(C)C)c2nc3ccccc3nc12,34.7% (active)
8,CCN(CC)c1ccc([N+](=O)[O-])c2cccnc12,-11.9%
9,COc1ccc(OC)c(N2C(=O)NC(=O)/C(=C/c3ccc([N+](=O)[O-])s3)C2=O)c1,-8.75%
10,CC(C)CCNC(=O)c1c(N)n(Cc2ccc3c(c2)OCO3)c2nc3ccccc3nc12,19.7%
11,CC(=O)c1ccc2c(c1)C1C(Cl)C(Sc3ccccc3[N+](=O)[O-])CC1C(c1ccccc1[N+](=O)[O-])N2 (stereo unspecified),-3.55%
12,CN1CCC2(CC1)C(C#N)=C(N)NC(S)=C2C#N,76.5% (active)
13,N#C/C(=C(/O)c1ccc(S(=O)(=O)N(CCCl)CCCl)cc1)c1nc2ccccc2[nH]1,28.4%
14,CC(C)CCNC(=O)c1c(N)n(CC2CCCO2)c2nc3ccccc3nc12 (stereo unspecified),30.4% (active)
15,COc1ccc(Cc2nccc3cc(OC)c(OC)cc23)cc1OC,-2.9%
16,Cc1[nH]n(-c2ccccc2)c(=O)c1C(c1ccc([N+](=O)[O-])cc1)c1c(C)[nH]n(-c2ccccc2)c1=O,-5.95%
17,CCCNC(=O)c1c(N)n(Cc2ccc3c(c2)OCO3)c2nc3ccccc3nc12,9.15%
18,O=C1NC(=S)NC(=O)C1=Cc1cccn1-c1ccc(O)cc1,21.8%
19,O=C(O)c1cccc2c1NC(c1cccc([N+](=O)[O-])c1)C1CC(Sc3ccccc3[N+](=O)[O-])C(Cl)C21 (stereo unspecified),26.1%
20,CC(=O)c1ccc2c(c1)C1C(Cl)C(Sc3ccccc3[N+](=O)[O-])CC1C(C(=O)O)N2 (stereo unspecified),5.25%
21,CCCCn1c(N)c(C(=O)OCC2CCCO2)c2nc3ccccc3nc21 (stereo unspecified),28.1%

row,SMILES,inhibition
1,COCCNC(=O)c1c(NC(=O)c2ccco2)n(Cc2ccccc2)c2nc3ccccc3nc12,17.8%
2,COc1cc(Cn2c(N)c(C(=O)NCc3ccco3)c3nc4ccccc4nc32)cc(OC)c1OC,11.6%
3,COCCCn1c(N)c(C(=O)OCCOC)c2nc3ccccc3nc21,29.9%
4,CC(C)[C@H]1C(=O)N2CCC[C@H]2[C@]2(O)O[C@](NC(=O)[C@@H]3C=C4c5cccc6[nH]cc(c56)C[C@H]4N(C)C3)(C(C)C)C(=O)N12,12.3%
5,Nc1c(C(=O)NCCCc2ccccc2)c2nc3ccccc3nc2n1Cc1cccs1,8%
6,CCCCn1c(N)c(C(=O)OCCOC)c2nc3ccccc3nc21,28.8%
7,COc1cc(C(c2c(C)[nH]n(-c3ccccc3)c2=O)c2c(C)[nH]n(-c3ccccc3)c2=O)cc(OC)c1OC,3.8%
8,c1ccc2c(NC3=NCCS3)cccc2c1,-3.5%
9,Nc1c(C(=O)NC2CCCC2)c2nc3ccccc3nc2n1CC1CCCO1 (stereo unspecified),27.9%
10,O=c1[nH]c(O)c(/C=C2\C=Nc3ccc(OCc4ccccc4)cc32)c(=O)[nH]1,8.25%
11,O=C1NC(=O)N(Cc2ccco2)C(=O)/C1=C/c1ccc(-c2cccc([N+](=O)[O-])c2)o1,14.7%
12,COc1ccc(Cn2c(N)c(C(=O)NCc3ccco3)c3nc4ccccc4nc32)cc1,11.2%
13,O=C(O)CCn1cc(C=C2C(=O)NC(=O)NC2=O)c(-c2ccc(Br)cc2)n1,-3.4%
14,CCC(C)NC(=O)c1c(N)n(CC2CCCO2)c2nc3ccccc3nc12 (stereo unspecified),32.5% (active)
15,Cc1ccsc1C(=O)C1CCCN(Cc2ccc(-n3cccn3)cc2)C1 (stereo unspecified),30.6% (active)
16,CCCCCn1c(N)c(C(=O)NCc2cccs2)c2nc3ccccc3nc21,12.7%
17,Cc1c(CC(=O)N2C[C@H]3C[C@@H](C2)c2cccc(=O)n2C3)c(=O)oc2c(C)c(O)ccc12,50.5% (active)
18,CC(C)CCn1c(N)c(C(=O)NCc2cccs2)c2nc3ccccc3nc21,15.4%
19,CN1CCN(c2ccc(S(C)(=O)=O)cc2[N+](=O)[O-])CC1,-0.45%
20,Cn1c(O)c(/C=C2\N=c3ccccc3=C2CCNC(=S)NC2CC2)c(=O)n(C)c1=O,13.3%
21,CCCCn1c(NS(=O)(=O)c2ccccc2)c(C(=O)OCC)c2nc3ccccc3nc21,70.9% (active)

row,SMILES,inhibition
1,CCOC(=O)c1c(NC(=O)c2c(N)n(CCCOC)c3nc4ccccc4nc23)sc2c1CCCC2,-0.35%
2,CCC(C)NC(=O)c1c(N)n(Cc2ccc3c(c2)OCO3)c2nc3ccccc3nc12 (stereo unspecified),24.4%
3,COCCCn1c(N)c(C(=O)NCc2ccco2)c2nc3ccccc3nc21,34.1% (active)
4,O=C(O)c1ccc2c(c1)C1C(Cl)C(Sc3ccccc3[N+](=O)[O-])CC1C(c1cccc([N+](=O)[O-])c1)N2 (stereo unspecified),-6.5%
5,Cc1cc(/C=C2\C(=O)NC(=O)N(Cc3ccccc3)C2=O)c(C)n1-c1ccc(Cl)c(C(=O)O)c1,34.7% (active)
6,CCCCn1c(NC(=O)c2ccco2)c(C(=O)OCC)c2nc3ccccc3nc21,22.1%
7,CC(C)CNC(=O)c1c(N)n(Cc2ccc3c(c2)OCO3)c2nc3ccccc3nc12,15.9%
8,O=C1NC(=O)N(Cc2ccco2)C(=O)/C1=C\c1cccn1CCOc1ccc(Cl)cc1,-5.15%
9,CN1CCc2nc3sc(C#N)c(N)c3c(-c3cccs3)c2C1,14.3%
10,CCCCn1c(N)c(C(=O)NCc2cccs2)c2nc3ccccc3nc21,9.9%
11,CCOCCCn1c(N)c(C(=O)Nc2sc3c(c2C(=O)OC)CCCC3)c2nc3ccccc3nc21,-2.4%
12,CCCCNC(=O)c1c(N)n(CCCOC)c2nc3ccccc3nc12,30.9% (active)
13,O=C(c1cccn2c(=O)c3ccc(Cl)cc3nc12)N1CCC2(CC1)OCCO2,48.9% (active)
14,CN1C[C@H](CO)C=C2c3cccc4[nH]cc(c34)C[C@H]21,36.9% (active)
15,Cc1ccccc1-n1c(O)c(/C=N/NC(=O)c2ccccc2O)c(=O)[nH]c1=S,3.4%
16,CCC(C)NC(=O)c1c(N)n(CCCOC)c2nc3ccccc3nc12 (stereo unspecified),36.5% (active)
17,O=c1[nH]c(O)c(/C=C2/C=CC(c3cc(Cl)ccc3Cl)=N2)c(=O)[nH]1,18.3%
18,CCCNC(=O)c1c(N)n(CC2CCCO2)c2nc3ccccc3nc12 (stereo unspecified),42% (active)
19,O=C(N/N=C/c1c(O)n(Cc2ccco2)c(=O)[nH]c1=O)c1ccccc1O,22.9%
